In PubChem BioAssay AID1347385 (Zoeller Lab, School of Medicine, Boston University, 2020):
In all, about 20,000 compounds went through this assay and about 85 (0.4%) were called active.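 The calls were made as follows: active = cell survival signal 2 SD away from solvent-only control wells, confirmed on one or two retests; inactive = the rest.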 Shown is part of a subset that was picked to be rich in actives.

assay: phospholipid synthesis inhibitors, CHO cells, primary screen, ZR-82 cells, Enamine library, screen 3 (AID 1347385); conditions: ZR-82 CHO cells, pyrene fatty acid UV survival, CellTiter Blue, peroxisome-deficient CHO-K1 mutant line, plus DGAT-1, DGAT-2 and ACAT inhibitors; at 10 µM unless noted;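 also: 3 h compound exposure then viability read about one day after UV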

SMILES	outcome
CCOC(=O)/C(=C\c1ccc(C)s1)c1nc2sc(C)c(C)c2c(=O)[nH]1	inactive
FC(F)Oc1ccc(Cl)c(C2Nc3ccccc3-c3nc4ccccc4n32)c1 (configuration not stated)	inactive
C(=N\Nc1nncc2ccccc12)/c1ccc(N2CCOCC2)s1	inactive [setting not given]
O=c1cc(COc2cc(Cl)c(Cl)cc2Cl)nc2ccc(Br)cn12	inactive
CCOC(=O)c1c(-c2ccc(C)o2)csc1N=Cc1c(O)[nH]c(=S)[nH]c1=O	inactive
Cc1ccc(C2=Nn3cc(-c4ccccc4)nc3SC2)cc1	inactive
O=C1NC(c2ccc3c(c2)OCO3)C(C(=O)c2ccccc2)C(O)(C(F)(F)F)N1 (configuration not stated)	inactive
C(=Nc1ccc2c(c1)OCO2)c1ccc2ncccc2c1	inactive
COc1ccccc1OCCOCCOc1ccccc1OC	inactive
COc1ccc(C2=CC(c3ccc(OC)c(OC)c3)n3ncnc3N2)cc1OC (configuration not stated)	inactive
O=C1CN(Cc2csc(-c3cccs3)n2)CCN1	inactive
O=c1c2c3c(sc2[nH]c(=S)n1C1CCCC1)CCC3	inactive
Fc1ccc(-c2nnc(-c3nnc(-c4ccc(F)cc4)c(-c4ccccc4)n3)nc2-c2ccccc2)cc1	inactive
CC1CNC(=O)NC1=O (configuration not stated)	inactive
O=[N+]([O-])/C(CN1CCOCC1)=C1/CCCN1	inactive
COC(=O)c1cc(C(O)(C(F)(F)F)C(F)(F)F)c(N=CN(C)C)s1	inactive
O=S(=O)(Nc1ncccn1)c1ccc(NC(=S)Nc2cccnc2)cc1	inactive
O=S(=O)(Oc1cccc2cccnc12)c1ccc2ccccc2c1	inactive
O=C1NC(c2ccc3ncccc3c2)C(C(=O)c2cccnc2)C(O)(C(F)(F)F)N1 (configuration not stated)	inactive
NC(=O)NCCCC(=O)O	inactive
Fc1ccc(-n2c(-c3ccc(Cl)cc3Cl)n[nH]c2=S)cc1Cl	inactive

SMILES	outcome
CC(C)CN(C1CCS(=O)(=O)C1)S(=O)(=O)c1ccc(Cl)cc1 (configuration not stated)	inactive
OC(Cc1nc2ccccc2[nH]1)c1nc2ccccc2[nH]1 (configuration not stated)	inactive
O=C(CSc1nc2sc3c(c2c(=O)n1C1CCCC1)CCCC3)N1CCCC1	inactive
O=c1c(-c2cc3ccccc3o2)coc2ccccc12	inactive
COC(=O)CNC(=O)c1ccc([N+](=O)[O-])o1	inactive
CC(C)CC(NC(=O)NC1CCCCC1)C(=O)O (configuration not stated)	inactive
Cc1sc2nc(-c3cccs3)nc(Sc3nnc(C4CC4)o3)c2c1C	inactive
O=S1(=O)CCC(NC2CCCCC2)C1 (configuration not stated)	inactive
Cn1/c(=N/N=C/C(Cl)=C/c2ccccc2)sc2ccccc21	inactive [setting not given]
Cc1cc(C)nc(N/N=C/c2ccncc2)n1	inactive [setting not given]
O=C(NC(O)C(Cl)(Cl)Cl)C12CC3CC(CC(C3)C1)C2 (configuration not stated)	inactive
COc1ccc(C2=NN3C(C2)c2ccccc2OC32CCCC2)c(OC)c1 (configuration not stated)	inactive
CC(C)CNC(=O)NC(=O)C1CCCCC1	inactive
Cc1cc(C)nc(SCc2cn3c(C)cc(C)nc3n2)n1	inactive
O=S(=O)(c1ccc(F)c(F)c1)N1CCN(c2ccc(O)cc2)CC1	inactive
COc1cc(S(=O)(=O)n2c([N+](=O)[O-])cnc2C)ccc1Br	inactive
O=[N+]([O-])c1ccc(N=P(c2cccc3ccccc23)(c2cccc3ccccc23)N2CCOCC2)c(Br)c1	inactive
O=S(=O)(c1ccc(F)cc1F)N1c2cccc3cccc(c23)S1(=O)=O	inactive
CCN(CC)[P+](N)(c1nc2ccccc2n1C)N(CC)CC	inactive
O=C1Nc2ccc([N+](=O)[O-])cc2/C1=N/n1cnnc1	inactive [setting not given]
O=[N+]([O-])c1cc(S(=O)(=O)Nc2ccc(Cl)c(S(=O)(=O)N3CCOCC3)c2)ccc1Cl	inactive

SMILES	outcome
COC(CNc1ncnc2sc3c(c12)CCC3)OC	inactive
CCCCn1c(N)c(N(Cc2ccco2)C(=O)Cn2cnnn2)c(=O)[nH]c1=O	inactive
NC1=NC(=O)/C(=C\c2ccc3c(c2)OCO3)S1	inactive
Clc1ccc2nc(CSc3ccc4ccccc4c3)cn2c1	inactive
Fc1ccc(NC(=S)NNc2ccnc3cc(Cl)ccc23)cc1Cl	inactive
O=[N+]([O-])c1ccc2[nH]c(O)c(N=Nc3ccc(C(F)(F)F)cc3[N+](=O)[O-])c2c1	inactive
O=[N+]([O-])c1c(Sc2nnnn2-c2ccccc2)nc2sccn12	inactive
CC1CCC2(CC1)NC(=O)N(CC1CC1(Cl)Cl)C2=O (configuration not stated)	inactive
O=C(NC1=NCCS1)C1CC2CCCC(C1)C2=O (configuration not stated)	inactive
Cc1ccc(-c2csc3nc(CSc4nnnn4C)[nH]c(=O)c23)s1	inactive
O=S(=O)(Nc1cc(S(=O)(=O)N2CCOCC2)ccc1N1CCCC1)c1cccs1	inactive
S=C1NC(c2ccccc2)=NCN1N(c1ccccc1)c1ccccc1	inactive
Cc1cc(NC(=O)Cn2c(=O)/c(=C\c3ccc(C)s3)s/c2=C\C(=O)C(C)(C)C)no1	inactive
O=C1OCC(CO)(CO)N=C1NNc1ccc(I)cc1	inactive
CC(C)(C)c1cnnn1-c1ccc([N+](=O)[O-])cc1	inactive
Nc1c(Cl)cc(NC(=S)Nc2ccc(SC(F)F)cc2)cc1Cl	inactive
S=C(NCC1CCCO1)NNc1ncnc2sc3c(c12)CCCC3 (configuration not stated)	inactive
c1ccc(OCc2nc(-c3ccccn3)n[nH]2)cc1	inactive
Clc1cc(CSc2nnnn2C2CC2)cc2c1OCCO2	inactive
Cn1nnc2c(=O)[nH]cc([N+](=O)[O-])c21	inactive
